Experimental data from PubChem BioAssay (NCI).
This is part of a sample that, as a whole, favours compounds with a hit. Of some 83,000 tested, about 20% had one in any assay.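 Growth was measured after 48 h exposure to one concentration of compound in 96-well plates. Values under 10 count as active.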 Activity calls are given as the source filed them.

Experiments:
Assay in all cases: NCI-60 one-dose screen, 48 h (100 = growth as untreated, 0 = no growth, -100 = all killed)
[1] = tested on: NCI-H23 lung; conditions: 10 µM unless noted
[2] = tested on: NCI-H226 lung; conditions: 10 µM unless noted
[3] = tested on: NCI-H322M lung; conditions: 10 µM unless noted
[4] = tested on: HOP-62 NSCLC; conditions: 10 µM unless noted
[5] = tested on: NCI-H460 lung; conditions: 10 µM unless noted
[6] = tested on: HOP-92 NSCLC; conditions: 10 µM
[7] = tested on: NCI-H522 lung; conditions: 10 µM unless noted
[8] = tested on: A549/ATCC NSCLC; conditions: 10 µM unless noted
[9] = tested on: 786-0 renal; conditions: 10 µM unless noted
[10] = tested on: COLO 205 colon; conditions: 10 µM unless noted

Measured: growth

C#Cc1nc(/C=C/C(=O)c2nccn2C)cs1
active: [1] -69.3% | [2] 4.67% | [4] -44.9% | [5] -47.2% | [6] -71% | [7] -60.1% | [8] -3.96% | [9] -65.9% | [10] -30.6%
inactive: [3] 28.5%

C=CCn1c(SCC(=O)Nc2ccc(C(=O)/C=C/c3ccc(C)cc3)cc2)nnc1-c1c[nH]c2ccccc12
inactive: [1] 97.7% | [2] 78.1% | [3] 97.1% | [4] 94.4% | [5] 102% | [6] 86.3% | [7] 81.3% | [8] 75.9% | [9] 103% | [10] 112%

C#Cc1nc(C(=O)NCCC(=O)Nc2ccc(NC(=O)c3ccc(/C=C/C(=O)c4nccn4C)cc3)cc2)cs1
active: [9] -59.8%
inactive: [1] 33.1% | [2] 74.9% | [3] 62.2% | [4] 24.1% | [5] 33.9% | [6] 120% | [7] 14.9% | [8] 55.8% | [10] 56.1%

Cn1ccnc1C(=O)/C=C/C=C/c1ccc(C(=O)Nc2ccc(F)cc2)cc1
active: [7] 4.66%
inactive: [1] 18.2% | [2] 54.7% | [3] 61.1% | [4] 44.7% | [5] 34.2% | [6] 82.9% | [8] 56.7% | [9] 22.8% | [10] 32.8%

C#Cc1ccc(C(=O)NCc2ccc(/C=C/C(=O)c3nccn3C)cc2)cc1
inactive: [1] 10% | [2] 31.9% | [3] 12.5% | [4] 27.5% | [7] 25.9% | [8] 13.4% | [9] 19.3% | [10] 22.8%
active: [5] -45.4% | [6] -0.611%

NS(=O)(=O)c1ccc(-n2cc(CN3CCCCC3)nn2)cc1
inactive: [1] 107% | [2] 98.6% | [3] 107% | [4] 106% | [5] 105% | [6] 96.6% | [7] 95.8% | [8] 105% | [9] 109% | [10] 119%

O=C(CNc1nc(-c2cccc([N+](=O)[O-])c2)cs1)Nc1cccc(Cl)c1
inactive: [1] 96% | [2] 99.4% | [3] 101% | [4] 96.6% | [5] 113% | [6] 104% | [7] 98.3% | [8] 108% | [9] 105% | [10] 112%

O=C(NNc1nc2cc(F)c(F)cc2n2cccc12)c1cnccn1
active: [5] 7.99%
inactive: [1] 34.5% | [2] 45.1% | [3] 35% | [4] 24.8% | [6] 36.4% | [7] 13.4% | [8] 24.1% | [9] 30.6% | [10] 11.9%

N#Cc1cnc2ccc(-c3cnc4[nH]ncc4c3)cc2c1N1CCc2cc(F)c(Cl)cc21
active: [1] 7.08% | [2] -0.212% | [4] 3.97% | [5] 3.18% | [6] -7.43% | [7] 1.37% | [8] 9.1%
inactive: [3] 15.3% | [9] 11% | [10] 12%

CCN1CCN(Cc2ccc(C(=O)Nc3ccc(C)c(Oc4ccc(-c5[nH]nc6ncnc(N)c56)cc4)c3)cc2C(F)(F)F)CC1
inactive: [1] 93.2% | [2] 85.8% | [3] 99% | [4] 103% | [5] 106% | [6] 70.3% | [7] 101% | [8] 96.6% | [9] 69.4% | [10] 56.7%

CN(Cc1ccccc1)S(=O)(=O)/N=C1\NC(=O)NC1=C(Cl)Cl
inactive: [1] 66.1% | [2] 91.7% | [3] 95.1% | [4] 40.8% | [5] 17.9% | [6] 73.7% | [8] 99.4% | [9] 22.4%
active: [7] -21.5% | [10] -26.1%

Cc1cc2nc(C(Cl)Cl)nc(-c3cccs3)n2n1
inactive: [1] 10.5% | [2] 86.7% | [7] 46.8% | [9] 77.5%
active: [3] -20.6% | [4] -2.2% | [5] -39% | [6] -10.8% | [8] -23.5% | [10] -44.3%

CS(=O)(=O)Nc1cc(-c2ccc3ncc(C#N)c(NCc4ccccc4O)c3c2)cnc1Cl
inactive: [2] 16.9% | [3] 16.1% | [7] 12.8% | [8] 15.8%
active: [1] -7.77% | [4] 3.57% | [5] 7.88% | [6] -10.8% | [9] 8.24% | [10] 8.91%

COc1cc(/C=N/NC(=O)c2cn(C3CC3)c3c(OC)c(N4CC5CCCNC5C4)c(F)cc3c2=O)ccc1O (stereo not given)
inactive: [1] 55.4% | [2] 87.3% | [3] 55.4% | [4] 96% | [6] 79.5% | [7] 46.8% | [10] 35.6%
active: [5] -66.6% | [8] -21.4% | [9] -62.2%

NS(=O)(=O)c1ccc(Nc2nc(N/N=C/c3c[nH]c4ccccc34)nc(Nc3ccccc3)n2)cc1
inactive: [1] 47.1% | [2] 42% | [3] 54.4% | [4] 63.8% | [5] 41.2% | [6] 61.4% | [7] 31.6% | [8] 78.3% | [9] 41.8% | [10] 40.9%

O=C(c1ccc(O)cc1)[C@@H]1CN[C@@]2(C(=O)Nc3ccccc32)[C@H]1c1ccc(F)cc1
inactive: [1] 94.5% | [2] 96.2% | [3] 99.7% | [4] 99.5% | [5] 111% | [6] 101% | [7] 96.6% | [8] 108% | [9] 110% | [10] 116%

NS(=O)(=O)c1ccc(Nc2nc(N/N=C/CCc3ccccc3)nc(Nc3ccccc3)n2)cc1
inactive: [1] 104% | [2] 104% | [3] 108% | [4] 108% | [5] 104% | [6] 97.4% | [7] 87.1% | [8] 106% | [9] 93.6% | [10] 105%

COc1ccc(NC(=O)CSc2nnc(-c3ccc4nc(-c5ccccc5)[nH]c4c3)o2)cc1
inactive: [1] 96.3% | [2] 96.2% | [3] 98% | [4] 101% | [5] 99.8% | [6] 99.4% | [7] 94.2% | [8] 101% | [9] 96.3% | [10] 108%

CN(C)CCNC(=O)c1ccc(-c2nc3ccc4[nH]ncc4c3c3c2CCC3)cc1
active: [1] -15.2% | [3] 6.34% | [4] 5.66% | [5] 1.65% | [6] -29.8% | [7] -40.6% | [8] 7.96% | [10] -11.6%
inactive: [2] 10.8% | [9] 12%

Cc1ccc(-c2cc3nc(C(Cl)Cl)nc(-c4cccs4)n3n2)cc1
inactive: [1] 83.9% | [2] 87.3% | [3] 38.6% | [4] 54.1% | [6] 80% | [7] 97.9% | [8] 67.9% | [9] 100% | [10] 43.7%
active: [5] 3.91%

Cc1ccc(-n2cc(/C=N/NC(=O)c3nc(N)n[nH]3)c(-c3ccc(S(C)(=O)=O)cc3)n2)cc1
inactive: [1] 96.6% | [2] 102% | [3] 104% | [4] 98.6% | [5] 103% | [6] 94.2% | [7] 92.3% | [8] 104% | [9] 98.6% | [10] 105%

O=C(Nc1ccc(F)c(F)c1)c1cc(-c2ccc(F)cc2F)ccc1O
active: [1] -9.76% | [2] 3.67% | [3] 3.88% | [5] 2.98% | [6] -19% | [7] -1.71% | [8] 8.98% | [9] 9.53%
inactive: [4] 19% | [10] 82.1%

CC1=NC2=NN3C(=NN2C(c2ccccc2)=C1)N=NC(c1ccc(Br)cc1)=C3c1ccc(Br)cc1
inactive: [1] 105% | [2] 102% | [3] 101% | [4] 102% | [5] 112% | [6] 110% | [7] 98.5% | [8] 109% | [9] 107% | [10] 112%

CCOP(=O)(OCC)OC[C@]12CCC(C)(C)C=C1[C@H]1CC[C@@H]3[C@@]4(C)CC[C@H](OP(=O)(OCC)OCC)C(C)(C)[C@@H]4CC[C@@]3(C)[C@]1(C)CC2
active: [1] -38.4% | [2] -72.3% | [3] 1.63% | [4] -38.3% | [5] -62.2% | [6] -65.2% | [7] -59.1% | [8] -45.3% | [9] -59.7% | [10] -43.1%
